Sampled rows, rich in hits. Any-hit rate of the full collection: about 7.5%.
ELG1 genotoxic – genotoxicity induction in ELG1-luciferase HEK293T cells. 330,000 tested, 1.3% active. HEK293T ELG1-luciferase reporter, luminescence, 16 h. AID 504466. Potency, µM (top dose mostly 46 µM), hits mostly activators; note: nearly all actives have a fitted effect of over 60% in size
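DMSO vehicle served as control against compound-treated ELG1-luciferase HEK293T cells; exposure lasted 16 hr at 37 °C and 5% CO2, followed by ONE-Glo luminescence detection after 30 min.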
Rab9 prom act – activates the Rab9 promoter; Potency, µM (titrated, usually from 9.22 µM), actives largely listed as activators; 320,000 tested, 2.8% active; Huh7 Rab9 promoter-luciferase reporter, luminescence, 24 h; note: nearly all actives have a fitted effect of over 60% in size
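Using Huh7 cells stably transfected with Rab9 promoter–luciferase, compounds were incubated 24 h at 37 °C, 5% CO2; luciferase luminescence was read 10 min after reagent addition.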
FLuc modulator – inhibits or activates purified firefly luciferase, miR-21 counter-screen; P08659; purified FLuc, Km substrates, luminescence inhibition; Potency, µM (top dose mostly 57.5 µM), actives largely listed as inhibitors; 360,000 tested, 6.9% active; note: nearly all actives have a fitted effect of over 55% in size
Target sequence (P08659 whole entry, looked up): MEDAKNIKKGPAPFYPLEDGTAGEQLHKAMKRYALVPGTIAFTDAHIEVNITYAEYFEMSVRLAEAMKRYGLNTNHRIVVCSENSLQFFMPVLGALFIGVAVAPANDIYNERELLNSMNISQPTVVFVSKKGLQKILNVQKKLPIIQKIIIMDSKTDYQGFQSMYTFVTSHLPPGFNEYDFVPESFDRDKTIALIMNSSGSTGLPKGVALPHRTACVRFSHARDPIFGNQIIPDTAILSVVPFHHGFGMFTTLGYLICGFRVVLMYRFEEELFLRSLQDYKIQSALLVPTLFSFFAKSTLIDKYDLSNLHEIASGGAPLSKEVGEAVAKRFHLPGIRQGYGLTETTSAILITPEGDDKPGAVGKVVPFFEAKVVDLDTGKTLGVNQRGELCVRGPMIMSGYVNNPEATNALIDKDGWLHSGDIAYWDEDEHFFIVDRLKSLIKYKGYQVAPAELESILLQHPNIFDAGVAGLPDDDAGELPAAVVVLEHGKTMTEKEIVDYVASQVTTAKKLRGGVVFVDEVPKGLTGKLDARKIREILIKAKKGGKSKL
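Purified P. pyralis luciferase, 10 nM final, with Km-level 10 uM D-luciferin and 10 uM ATP in 50 mM Tris acetate pH 7.5, 10 mM Mg acetate, 0.01% Tween-20, 0.05% BSA; 6-point qHTS titration about 60 µM downward; luminescence read.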
NPC1 prom act – NPC1 promoter activation. Huh7 NPC1 promoter luciferase reporter, 24 h. Potency, µM (series often up to 9.22 µM), most hits filed as activators. 320,000 tested, 2.4% active. AID 485313; note: nearly all actives have a fitted effect of over 60% in size
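Cells: Huh7 expressing luciferase under the NPC1 promoter, 1500/well. Seeded 2 h, compound added, incubated 24 h at 37 °C. Luciferase reagent, 10 min ambient, then luminescence.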
SMN2 splice up – SMN2 splice variant enhancement; HEK293 SMN2-luciferase splicing reporter, luminescence, 30-36 h; 210,000 tested, 2.8% active; Potency, µM (doses to about 46.1 µM), hits mostly activators; AID 1458; note: nearly all actives have a fitted effect of over 55% in size
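qHTS luciferase splicing reporter: luminescence rises when SMN2 exon 7 is included in transfected HEK293 cells. Compound exposure lasted 30-36 h at 37C, with 4.5 mM final sodium butyrate as control, followed by a ONE-Glo read.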
Hits are given with their value; 0 = inactive; ? = inconclusive; - = no result shown; [ ] = another dose, or the depositor's remark. Calls come from the whole dose curve; as a rule, active = well fitted curve in the direction sought with a large enough effect; inconclusive = small, poorly fitted or top-dose-only effect, or another doubt; inactive = no such curve, though single readings can be large; an effect the other way counts as inactive or inconclusive.

SMILES | ELG1 genotoxic | Rab9 prom act | FLuc modulator | NPC1 prom act | SMN2 splice up
NNc1nc(-c2ccccc2Cl)nc2ccccc12 | 0 | 0 | 0 | 0 | -
Cc1cc(C)n(-c2ccc(Cl)c(C(=O)O)c2)n1 | 0 | 0 | 19µM | 0 | -
C/C(=N\NC(=O)c1ccccc1Cl)c1ccccn1 | 14.6µM | 0 | 23.9µM | 0 | -
O=C(Nc1ccc(Nc2ccccc2)cc1)c1ccc(F)cc1 | 0 | 0 | 19µM | 0 | -
COc1cc(C(=O)NS(=O)(=O)c2ccccc2C)ccc1Cc1cn(C)c2ccc(NC(=O)OC3CCCC3)cc12 | - | 0 | 11µM | 0 | -
O=C(Nc1cccnc1)Nc1cccc([N+](=O)[O-])c1 | 0 | 0 | 0 | 0 | -
CC(=O)Nc1ccc(-c2csc(NCc3ccccc3)n2)cc1 | ? | ? | 19µM | 0 | 0
Cn1nnnc1SCC(=O)Nc1ccccc1N1CCCCC1 | 0 | 0 | 0 | ? | 0
CCc1ccc(NC(=O)CSc2nc(CSc3ccc(C)cc3)cc(=O)[nH]2)cc1 | 0 | 0 | 19µM | 0 | -
COc1cccc(NC(=O)CN2C=NS(=O)(=O)c3ccccc32)c1 | - | - | 0 | - | -
C/C(=N/NS(=O)(=O)c1ccc(Cl)cc1)c1cccc(NC(=O)c2ccc(Cl)cc2Cl)c1 | 0 | 0 | 17µM | 0 | 0
CC1CCN(CCCNC(=O)c2cc3sccc3n2C)CC1 | 0 | 0 | 0 | 0 | -
COc1cccc(NC(=O)C(=O)NCCC2CCCCN2S(=O)(=O)c2cccs2)c1 (stereo not given) | 0 | 0 | 10.7µM | 0 | -
CCOc1ccc(-n2nc(CO)c(C(=O)NCc3cccnc3)n2)cc1 | - | - | ? | - | 0
O=C(C1CCC(C(=O)N2CCc3ccccc32)CC1)N1CCc2ccccc21 (stereo not given) | 0 | 0 | 0 | 0 | 0
CN(Cc1ccccc1)c1ncnc2c1cnn2-c1ccccc1 | 18.4µM | 2.82µM | 6.01µM | 2.51µM | 5.62µM
O=C(NCCCNC(=O)c1ccccn1)c1cccc(F)c1 | 0 | 0 | 0 | 0 | -
Cc1cc(=O)oc2cc(OC(=O)c3ccco3)ccc12 | 0 | 0 | 16.9µM | 0 | -
O=C(COc1ccccc1F)NNC(=O)c1ccc2c(=O)n3c(nc2c1)CCC3 | 0 | 0 | 0 | 0 | -
Cc1onc(-c2ccccc2)c1C(=O)Nc1nnc(N2CCCCCC2)s1 | 0 | 0 | 0 | 0 | 0
O=C(O)c1ccccc1SCC(=O)N1CCc2ccccc21 | 0 | ? | 21.3µM | ? | 0
Cc1nc(C#N)c(N/N=C/c2c(F)cccc2Cl)o1 | 0 | 0 | 24µM | 0 | ?
N#C/C(=C\c1ccc(N2CCOCC2)o1)c1nc2ccccc2[nH]1 | ? | 0.5µM | 0.43µM | 0.71µM | 0.56µM
COc1ccc(-n2c(=S)[nH]c3cc(C(=O)NCc4cccnc4)ccc3c2=O)c(OC)c1 | 0 | 0 | 0 | 0 | -
O=C(CCS(=O)(=O)c1ccc(Br)cc1)Nc1ccc(Br)cc1F | 0 | 0 | 0 | 0 | ?
SMILES | ELG1 genotoxic | Rab9 prom act | FLuc modulator | NPC1 prom act | SMN2 splice up
CC12CCC(=O)N1C(C(=O)NCCN1C(=O)S/C(=C\c3ccc(OC(F)F)cc3)C1=O)CS2 (stereo not given) | 0 | 0 | 0 | 0 | -
CC(C)(C)NC(=O)NC(=O)CSc1nnc(COc2ccccc2Cl)o1 | 0 | 0 | 17µM | 0 | 0
COc1ccc2c(CCNC(=O)Nc3ccccc3)c[nH]c2c1 | 0 | 0 | 0 | 0 | -
COc1ccc(C(=O)Nc2ccnn2C2CCN(C3CCC3)CC2)cc1 | 0 | 0 | 0 | 0 | -
CCN(C(=O)COc1ncnc2scc(-c3ccc(F)cc3)c12)C1CCS(=O)(=O)C1 (stereo not given) | 18µM | 0 | 0 | 0 | 0
O=C(N/N=C/c1ccsc1)c1cc(-c2ccncc2)nc2ccccc12 | 0 | 0 | ? | 0 | 0
O=C(Nc1cccnc1)c1cc2cc(Br)ccc2o1 | 5.2µM | ? | 1.2µM | 2.5µM | -
Cc1ccc(NC(=O)COCC(=O)Nc2ccc(C)cc2)cc1 | 0 | 0 | 0 | 0 | -
CCn1c(Cc2c(C)[nH]c3ccccc23)nnc1SCC(=O)NCc1ccccc1 | 0 | 0 | 0 | 0 | 0
O=C(COc1ccc(Cl)cc1)Nc1ncc([N+](=O)[O-])s1 | ? | ? | 4.26µM | 0.562µM | ?
O=C(Nc1ccccc1NS(=O)(=O)c1ccc(F)cc1)C1CCC1 | 0 | 0 | 0 | 0 | 0
COC(=O)c1ccc2nc(-c3ccc(S(C)(=O)=O)cc3)cn2c1 | 0 | ? | 24µM | ? | 0
COc1ccc(N2C(=O)CC(Sc3nc(C)c4c(n3)CCCC4)C2=O)cc1 (stereo not given) | 0 | 0 | 0 | 0 | 0
O=C(Nc1cc(S(=O)(=O)N2CCOCC2)ccc1N1CCOCC1)c1cc2c(s1)CCC2 | 0 | 0 | 0 | 0 | -
Cc1cc(N2CCCCC2)nc2ccc(NC(=O)/C=C/c3ccccc3Cl)cc12 | - | - | 0 | - | 0
COC(=O)c1ccccc1NC(=O)C1CCN(C(=O)N2CC(C)Oc3ccccc32)CC1 (stereo not given) | - | - | 4.8µM | - | -
COc1ccc(N(C(=O)c2ccccc2C)S(=O)(=O)c2ccc(C)cc2)cc1 | - | - | 0 | - | 0
Cc1cc2nn(-c3ccc(F)cc3)nc2cc1NC(=O)c1ccc(OC(C)C)cc1 | - | - | 0 | - | 0
COc1cccc(Nc2nc(-c3ccccc3)c3cc(C)ccc3n2)c1 | - | - | 0 | - | 0
CCC(NC(=O)c1ccccc1NC(=O)c1ccccc1)C(=O)O (stereo not given) | 0 | 0 | 0 | 0 | 0
CC(C)Nc1ncnc2c1cnn2-c1ccc(Cl)cc1 | 0.37µM | 0.32µM | 0.54µM | 0.28µM | 1.3µM
CCOC(=O)c1cc2c(nc1N)CCCC2 | 0 | 0 | 0 | 0 | -
O=C(CCc1ccccc1)NC1CC(=O)N(c2ccccc2)C1 (stereo not given) | - | - | 0 | - | -
Clc1cccc(-n2ncc3c(N4CCCCCC4)ncnc32)c1 | - | - | 1.7µM | - | -
COc1cccc(OCCSc2nnc3sc4ccccc4n23)c1 | ? | 0 | 19µM | 0 | ?
SMILES | ELG1 genotoxic | Rab9 prom act | FLuc modulator | NPC1 prom act | SMN2 splice up
COCCN(C(=O)COC(=O)/C=C/c1ccc2ccccc2n1)c1c(N)n(Cc2ccccc2)c(=O)[nH]c1=O | 0 | 0 | ? | 0 | -
Nc1ccc(C(=O)Nc2ccc3nc(-c4cccnc4)[nH]c3c2)cc1 | 0 | 0 | 17µM | 0 | 0
COc1ccc(-c2cc(-c3ccc4c(c3)NC(=O)CO4)nc3c2COc2ccc(C)cc2-3)cc1 | - | - | ? | - | 0
O=C(Nc1ccccc1F)c1ccc(C(=O)c2ccccc2)cc1 | ? | 3.5µM | 11µM | 2.8µM | -
Cc1ccccc1OCC(=O)Nn1c(COc2ccccc2)nc2ccccc2c1=O | 0 | 0 | 26.9µM | 0 | 0
O=C(NCC(c1ccco1)N1CCCC1)c1cc(S(=O)(=O)N2CCOCC2)ccc1Cl (stereo not given) | 0 | 0 | 0 | 0 | -
CCOc1ccccc1C(=O)Nc1nc2c(s1)CC(C)CC2 (stereo not given) | - | - | 2.7µM | - | -
CCCN1C(=O)/C(=C/c2cc(C)n(C)c2C)SC1=Nc1ccc(OC)cc1 | 0 | 0 | 0 | 0 | 0
Nc1nc(-c2ccccc2)c(N=Nc2cccnc2)s1 | 0 | 0 | 0 | 0 | 0
COC(=O)c1ccc(COc2cccc(OC)c2)o1 | 23µM | 0[1.84 µM] | ? | 0 | 0
COCCn1c(SCC(=O)Nc2ccccc2)nc2c(oc3ccccc32)c1=O | 23µM | 0 | 0 | 0 | 0
CCCCOC(=O)Nc1nc2ccc(OC)cc2s1 | ? | 0 | ? | 0 | 0
CCOC(=O)c1sc(NC(=O)CSc2ncn[nH]2)c(C#N)c1C | 0 | 0 | 0[2.3 µM] | 0 | 0
